Compounds with a hit are over-represented: about 3.5% of the library has one in this group of screens.
MITF inh: inhibitors of human MITF. O75030. AlphaScreen MITF homodimerization, bead proximity signal. inhibition, % at 2.6 µM. 650,000 compounds, 0.91% hits; in the data active means inhibition above about 50%;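 further: 0% = vehicle wells with protein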
GPR151 activ: activates the human receptor GPR151 | PathHunter beta-arrestin GPR151 cells, luminescence | activation, % at 11.2 µM | 650,000 compounds, 1% hits; in the data active means activation above about 4.9%;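 further: 0% = median of compound wells and 100% = cells with positive control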
Target sequence (Q8TDV0 whole entry, looked up): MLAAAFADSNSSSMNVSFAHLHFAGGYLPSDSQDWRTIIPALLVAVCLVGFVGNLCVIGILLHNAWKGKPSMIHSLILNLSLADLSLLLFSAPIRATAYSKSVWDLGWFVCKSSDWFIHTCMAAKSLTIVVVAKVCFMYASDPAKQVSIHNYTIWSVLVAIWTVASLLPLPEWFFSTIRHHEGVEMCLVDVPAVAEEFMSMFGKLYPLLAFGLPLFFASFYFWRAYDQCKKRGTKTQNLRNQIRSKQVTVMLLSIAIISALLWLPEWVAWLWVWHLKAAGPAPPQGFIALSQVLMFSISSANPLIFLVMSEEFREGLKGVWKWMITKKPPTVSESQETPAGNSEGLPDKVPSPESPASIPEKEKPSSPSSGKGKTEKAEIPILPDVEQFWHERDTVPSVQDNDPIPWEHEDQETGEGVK
FBW7 act: activators of human E3 ligase FBW7 | AlphaScreen FBW7–phospho-cyclin E peptide binding, activator screen | normalized activity (activation), % at 26.1 µM | 650,000 compounds, 0.13% hits | AID 1259310; in the data active means normalized activity above about 1.9%;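 further: purified mutant Fbw7 with reduced substrate affinity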
TEAD-YAP block: TEAD-YAP interaction inhibition; HEK-TIYL cells, TEAD-Gal4/YAP UAS-luciferase luminescence; inhibition, % at 9.12 µM; 640,000 compounds, 1.4% hits; AID 1259422; in the data active means inhibition above about 32%;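 further: 0% = median of test compound wells and 100% = reference inhibitor wells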
GPR151 conf act: confirmation of human GPR151 activators. shares compounds with GPR151 activ. GPR151 PathHunter beta-arrestin cells, luminescence, 90 min; % of EA-reagent control over plate median. activation, % at 11.2 µM. 6,700 tested, under 10 active;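 active means mean percent activation across replicates above the confirmation screen cutoff of 4.91%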
GPR119 ag: counter-screen for GPR151 activators: effect on human GPR119 | shares compounds with GPR151 activ | GPR119 PathHunter beta-arrestin cells, luminescence, 90 min; 0 = compound-well median, 100 = enzyme-acceptor control | activation, % at 11.2 µM | 6,700 compounds, 0.3% hits | AID 1508611;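 active means mean percent activation in the counterscreen above 29.09%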;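 further: counterscreen on off-target GPR119 to flag nonselective hits from the GPR151 activator screen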
The depositor's hits bear a star; / = no result shown.

SMILES | MITF inh | GPR151 activ | FBW7 act | TEAD-YAP block | GPR151 conf act | GPR119 ag
COC(=O)C(Sc1cc2c(cc1O)OCO2)(C(F)(F)F)C(F)(F)F | 4.6 | 5.3* | -0.3 | 2.6 | 0.0 | 1.0
O=C(NCCOC(=O)c1cc2ccccc2o1)c1ccccc1 | 11.4 | -0.7 | 0.8 | -3.7 | / | /
CCN(CC)CCNC(=O)Cn1c(C)nc2ccccc21 | 13.5 | 1.3 | -0.2 | -5.6 | / | /
CC(=O)N1CCSc2cc(S(=O)(=O)NC3CCCCC3)ccc21 | -16.0 | 6.1* | 0.2 | 14.1 | 0.9 | 2.0
Cc1cc(=O)oc2c1ccc1oc(C(=O)c3ccc(Cl)cc3)c(C)c12 | -3.4 | 5.7* | -0.1 | -5.1 | 0.3 | 0.8
CCOc1ccc(-c2nc(-c3ccncc3)no2)cc1OCC | 9.2 | 4.9* | -0.1 | -3.4 | -0.4 | -0.2
Cc1ccc(-c2csc(N3C(=O)CNC3=S)n2)cc1 | 16.1 | 5.7* | 0.1 | -46.5 | -1.5 | -18.8
CCCOc1ccc(N2C(=O)CC(NCCCc3ccccc3)C2=O)cc1 (configuration not stated) | -2.3 | 6.1* | 0.0 | -7.7 | 0.1 | -6.9
Cc1ccc2c(c1)cc(CN(C(=O)Nc1ccccc1)C1CCCC1)c1nnnn12 | 4.9 | 0.1 | 0.0 | 0.3 | / | /
O=C(N1CCOCC1)N1CCN(Cc2ccc3c(c2)OCO3)CC1 | 7.0 | 6.1* | -0.1 | 10.6 | 0.3 | -4.4
C/C(=N\NC(=O)COc1ccccc1[N+](=O)[O-])c1ccc(Cl)cc1 | -10.9 | 7.1* | -0.1 | -17.2 | 0.1 | -0.7
CCCC(=O)NC(c1ccc2c(c1)OCO2)c1cc([N+](=O)[O-])c2cccnc2c1O (configuration not stated) | 44.1 | 0.0 | -0.3 | 17.8 | / | /
COCCC(=O)N1CCc2ccc(NC(=O)c3ccccc3Cl)cc2C1 | -0.4 | 0.7 | -0.2 | 21.2 | / | /
CN(C)c1ccc(C(=O)N2CCN(Cc3ccc4c(c3)OCO4)CC2)cc1 | -5.4 | 0.5 | -0.8 | -11.6 | / | /
CCCS(=O)(=O)c1ncc(Cl)c(C(=O)Nc2cccc(Cl)c2)n1 | 7.7 | -1.8 | 0.0 | -24.7 | / | /
CCOC(=O)CSc1nc2c(sc(=S)n2-c2ccc(C)c(C)c2)c(=O)n1-c1ccc(F)cc1 | -1.6 | 2.3 | 0.0 | -3.0 | / | /
COc1ccc(C(=O)Nc2nc3ccccc3s2)cc1[N+](=O)[O-] | 3.8 | 0.3 | -0.1 | -40.3 | / | /
CCOC(=O)CS(=O)(=O)c1ccc(C(=O)N2CCN(C3CCCCC3)CC2)cc1[N+](=O)[O-] | 14.5 | -1.1 | -0.1 | -24.4 | / | /
C=CCOc1ccccc1CN1CCN(C2CCCC2)C(CCO)C1 (configuration not stated) | -1.4 | -0.1 | 0.0 | 7.6 | / | /
CC(=O)Nc1ccc(C2OC3=C(C(=O)CC(C)(C)C3)C(N)=C2C#N)cc1 (configuration not stated) | 4.2 | 5.6* | 0.0 | 9.3 | 1.4 | -0.7
COc1ccc(SCCC(=O)Nc2ccc(Br)cc2)cc1 | -8.4 | 5.2* | 0.5 | 11.2 | 1.9 | 8.8
N#Cc1ccc(NC(=O)CCCc2ccccc2)cc1 | 7.6 | 5.1* | 0.3 | -80.7 | 0.2 | -8.1
COc1ccc(NS(=O)(=O)c2ccc(N/C=C\C(=O)c3ccccc3)cc2)nn1 | 0.3 | 7.2* | 0.2 | 8.7 | -1.1 | -11.3
CC(C)(S)C(=O)N[C@@H](CS)C(=O)O | -9.4 | -2.2 | 0.0 | -1.7 | / | /
COc1ccc(/C=C(\NC(=O)c2ccccc2)C(=O)NN)c(OC)c1 | -13.3 | 0.3 | -0.1 | -0.9 | / | /
SMILES | MITF inh | GPR151 activ | FBW7 act | TEAD-YAP block | GPR151 conf act | GPR119 ag
Cc1ccnc(NC(c2cccc(C)n2)c2ccc3cccnc3c2O)c1 (configuration not stated) | 26.2 | -1.0 | -0.3 | 18.6 | / | /
CN1C(=O)c2ccc(C(=O)Nc3ccccc3I)cc2C1=O | 5.7 | 5.2* | -0.1 | 9.2 | -0.1 | -1.3
N#CCC(=O)NCCOc1ccccc1 | 10.9 | 8.6* | 0.1 | 4.5 | 0.6 | 1.2
CC[n+]1c(/C=C2\Sc3ccc(-c4ccccc4)cc3N2CCO)ccc2ccccc21 | 10.8 | 22.4* | -1.4 | 90.7* | -0.5 | 0.8
O=S(=O)(NCC1CCCO1)c1ccc(-c2ccc(Cl)cc2)cc1 (configuration not stated) | 19.0 | 7.4* | 0.1 | -0.6 | 0.9 | -0.5
Cc1ccc(NC(=O)CCC(=O)Nc2ccccc2)cc1 | 5.1 | -0.7 | 0.0 | -5.2 | / | /
COC(=O)c1ccccc1NC(=O)CCS(=O)(=O)c1ccc(OC)cc1 | 4.8 | 1.5 | 0.2 | -8.9 | / | /
CC(C)n1nnnc1CN1CCN(c2cccc(C(F)(F)F)c2)CC1 | 4.2 | -1.2 | -0.1 | 7.8 | / | /
COc1cc(CC(=O)N2CCc3nc(N4CCCC4)[nH]c(=O)c3C2)cc(OC)c1OC | 4.9 | -0.1 | 0.1 | 2.7 | / | /
C=C(C)COc1c(I)cc(C=O)cc1OC | 9.7 | 6.6* | 0.0 | 10.3 | -0.1 | -5.7
Cc1c(NC(=O)C(C)N2C(=O)C3C4CCC(C4)C3C2=O)ccc(Br)c1Cl (configuration not stated) | 14.4 | 12.9* | 0.8 | 2.9 | 0.2 | 2.2
CC1(C)CC(=O)C2=C(C1)OC1=C(C(=O)CC(C)(C)C1)C2c1cccc2ccccc12 | -3.9 | 0.8 | -0.1 | 0.3 | / | /
CCCC(=O)Nc1ccc(C(=O)N2CCN(c3cccc(Cl)c3)CC2)cc1 | 11.8 | 6.3* | 0.3 | -7.8 | -0.6 | 5.8
CCOC(=O)c1ccccc1NC(=O)CN(c1ccccc1F)S(C)(=O)=O | -14.7 | 5.0* | -0.1 | 3.8 | -0.1 | 2.8
COc1cc(-c2cn[nH]c2)cc2c(=O)[nH]c(C3COc4ccc(C)cc4C3)nc12 (configuration not stated) | 9.9 | 5.6* | 0.3 | 7.0 | -0.6 | -5.7
O=C(NCCc1ccc(F)cc1)c1ccc([N+](=O)[O-])cc1Cl | 11.4 | 11.2* | 0.0 | -83.5 | -0.1 | 7.5
CCC(=O)N1c2ccccc2NC2=C(C(=O)CC(C)(C)C2)C1c1ccc(N(C)C)cc1 (configuration not stated) | 2.5 | -0.3 | 0.0 | 16.3 | / | /
O=C(CN1CCC(N2CCCCC2)CC1)Nc1ccc2c(c1)OCCO2 | 7.4 | 2.2 | 0.2 | -6.4 | / | /
O=C(C[n+]1cccc(Br)c1)c1cccs1 | -13.1 | 7.8* | 1.1 | -0.4 | -0.9 | -6.5
CCOC(=O)c1sc(NC(=O)CSc2nnc(CNC(=O)c3cccs3)n2C)c(C(=O)OCC)c1C | -2.4 | 1.4 | 0.0 | -1.4 | / | /
CC(=O)c1ccc(NC(=O)c2cnn3c(C(F)(F)F)cc(-c4ccco4)nc23)cc1 | 16.7 | 6.8* | 0.1 | 5.8 | -0.3 | -9.3
COc1ccc(OC)c(S(=O)(=O)Nc2cc3c(C(C)=O)c(C)oc3c3ccccc23)c1 | -6.4 | 5.7* | -0.1 | -3.5 | -0.5 | -6.4

Screens from PubChem.
